Sampled rows, rich in hits. Any-hit rate of the full collection: about 2.4%.
HSF1 activator: increases HSF-1 driven luciferase reporter signal; NIH3T3-HGL HSF-1 luciferase reporter, MG132, 8 h; 100% = twice DMSO control signal; activation, % at 9 µM; 300,000 compounds, 1.7% hits;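 active = mean replicate activation of at least 50% with a set share of replicates each reaching 50%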
HSF1 inh: HSF1 inhibition; activity change, negative = inhibition, % at 7.5 µM (by protocol); NIH3T3-HGL HSE-luciferase, MG132-induced, luminescence 8 h; stronger effect = lower value; AID 2098; 300,000 compounds, 0.77% hits;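 active = more than half of replicate wells show activity change below -50%, luminescence cut by over half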;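 also: luciferase reports HSF-1 transcriptional activity via heat shock element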
TLR4-MyD88 BLA: blocks binding of human TLR4 to MyD88; HeLa CL3-4 TLR4/MyD88 BLA complementation, FRET ratio; inhibition, % at 8.4 µM; 200,000 compounds, 0.18% hits; AID 861; in the data active = inhibition above about 25%
NOD2-RIPK2 inh: inhibitors of human NOD2-RIPK2 interaction. CHO BLA complementation NOD2-RIPK2, CCF4 ratio. inhibition, % at 4.98 µM. 360,000 compounds, 0.38% hits. AID 624267; in the data active = inhibition above about 21%
TLR9-MyD88 block: blocks human TLR9 binding to MyD88; CHO BLA complementation TLR9-MyD88, CCF4 FRET ratio; 340,000 compounds, 0.21% hits; inhibition, % at 4.98 µM; Q9NR96+Q99836;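 active = inhibition above the mean over all tested compounds plus 3 SD, cut at about 21% in these data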
Target sequence (Q99836 whole entry, looked up): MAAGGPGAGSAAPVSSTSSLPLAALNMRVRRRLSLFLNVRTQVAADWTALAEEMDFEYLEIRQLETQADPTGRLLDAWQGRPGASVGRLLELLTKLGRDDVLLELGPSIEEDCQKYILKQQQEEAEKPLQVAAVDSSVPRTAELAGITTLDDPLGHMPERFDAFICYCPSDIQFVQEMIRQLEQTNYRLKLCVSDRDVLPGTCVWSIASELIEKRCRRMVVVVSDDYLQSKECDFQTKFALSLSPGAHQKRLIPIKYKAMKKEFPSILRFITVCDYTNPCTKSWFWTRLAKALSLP
Target sequence (Q9NR96 whole entry, looked up): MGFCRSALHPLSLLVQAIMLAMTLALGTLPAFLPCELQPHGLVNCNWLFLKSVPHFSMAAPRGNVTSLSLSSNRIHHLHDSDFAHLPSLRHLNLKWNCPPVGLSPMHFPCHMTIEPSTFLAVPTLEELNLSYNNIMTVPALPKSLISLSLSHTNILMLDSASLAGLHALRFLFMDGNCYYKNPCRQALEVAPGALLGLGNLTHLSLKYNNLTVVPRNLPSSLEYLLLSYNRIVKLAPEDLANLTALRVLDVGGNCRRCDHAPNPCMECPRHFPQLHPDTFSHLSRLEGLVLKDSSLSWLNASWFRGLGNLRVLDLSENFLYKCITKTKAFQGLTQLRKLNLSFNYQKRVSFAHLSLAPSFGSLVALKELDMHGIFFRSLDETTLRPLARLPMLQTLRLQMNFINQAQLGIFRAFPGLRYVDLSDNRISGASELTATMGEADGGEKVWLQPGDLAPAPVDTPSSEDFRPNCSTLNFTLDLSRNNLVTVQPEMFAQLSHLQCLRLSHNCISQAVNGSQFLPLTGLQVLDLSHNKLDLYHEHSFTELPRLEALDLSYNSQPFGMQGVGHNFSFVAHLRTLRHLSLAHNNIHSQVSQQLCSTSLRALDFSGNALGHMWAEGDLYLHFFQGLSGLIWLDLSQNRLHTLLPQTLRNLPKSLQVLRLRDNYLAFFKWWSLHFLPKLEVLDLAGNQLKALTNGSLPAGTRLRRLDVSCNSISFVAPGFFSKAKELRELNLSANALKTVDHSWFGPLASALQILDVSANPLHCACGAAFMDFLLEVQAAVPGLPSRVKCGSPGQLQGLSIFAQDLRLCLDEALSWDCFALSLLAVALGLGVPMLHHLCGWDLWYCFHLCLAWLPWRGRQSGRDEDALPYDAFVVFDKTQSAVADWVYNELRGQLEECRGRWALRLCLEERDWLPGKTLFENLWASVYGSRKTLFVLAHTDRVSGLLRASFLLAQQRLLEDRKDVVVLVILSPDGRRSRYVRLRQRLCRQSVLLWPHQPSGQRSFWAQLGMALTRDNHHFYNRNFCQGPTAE
Hits are given with their value; i = inactive; nt = no result given.

SMILES	HSF1 activator	HSF1 inh	TLR4-MyD88 BLA	NOD2-RIPK2 inh	TLR9-MyD88 block
COc1ccc(NC(=O)CCSc2ccc(C)cc2)cc1	i	i	i	i	i
CC(C)C/C=C1\CCc2c([nH]c3ccccc23)C1=O	58.9	i	i	i	i
COc1cccc(-n2nnnc2SCC(=O)Nc2ccccc2OC)c1	i	i	nt	i	i
CCN(CC)C(=O)CSC1=N/C(=C/c2ccco2)C(=O)N1c1ccc(OC)c(Cl)c1	67	i	i	i	i
O=C(Nc1cnn(Cc2ccc(F)cc2)c1)c1cc(-c2ccco2)on1	i	-54	i	i	i
CC(C)CCNC(=O)c1csc2c1CCCCC2	i	i	i	i	i
CC(=O)SC(C[N+](=O)[O-])c1cn(C(C)=O)c2ccccc12 (stereo not drawn)	204	i	i	i	i
COc1cc(/C=C(\C#N)c2nc3ccccc3[nH]2)cc(OC)c1O	i	i	i	i	i
CCOC(=O)Cc1cnc(NC(=O)NC(C(=O)OCC)(c2ccccc2)C(F)(F)F)s1 (stereo not drawn)	113	i	i	i	i
O=c1oc2ccc(Cl)cc2nc1/C=C(\O)c1cccs1	52	i	nt	i	i
O=C(CSc1ccc([N+](=O)[O-])cc1)Nc1nnc(C2CC2)s1	nt	nt	nt	i	i
CCOc1cc(/C=C2\N=C(SC(C)C(N)=O)N(c3ccc(OC(F)F)cc3)C2=O)ccc1O (stereo not drawn)	i	i	nt	i	i
Cc1cc(Cl)ccc1OCC(=O)Nc1nc(-c2cccs2)cs1	i	i	i	i	i
N#C/C(=C/c1ccc(-c2ccc([N+](=O)[O-])cc2)o1)c1nnc(N2CCOCC2)n1-c1ccccc1	nt	nt	nt	i	i
Cn1c(=O)cc(SCC(=O)N2CCOCC2)c2ccc(Cl)cc21	97.8	i	i	i	i
COc1ccc(NC(=O)/C(C#N)=C\c2ccc(OCc3ccc(C(=O)O)cc3)c(OC)c2)cc1	i	i	i	i	i
CCCCn1c(N)c(N(CCC(C)C)C(=O)CSc2nc3ccccc3n2C)c(=O)[nH]c1=O	nt	nt	nt	i	i
Cc1cc(=O)[nH]c(/N=C(\N)Nc2ccc3c(c2)OCCO3)n1	i	i	i	i	i
CC(/C=N/NC(=O)Cn1cnc2ccccc21)=C\c1ccccc1	i	-66	i	i	i
CCc1cccc(NC(=O)COC(=O)c2c(C)nn(-c3ccccc3)c2C)c1	nt	nt	nt	i	i
CN(c1ccccc1)c1ncccn1	i	-89	nt	i	nt
Cc1ccc(C(CC(=O)O)NC(=O)CN2C(=O)c3ccccc3C2=O)cc1 (stereo not drawn)	i	i	nt	i	i
Cc1ccc(NC(=O)c2ccccn2)c(Br)c1	57.8	i	i	i	i
CCc1nc(SCC(=O)c2ccc(Cl)s2)c2oc3ccccc3c2n1	84	i	i	i	i
Cc1ccc(C(=O)NCc2ccc3c(c2)OCO3)c(Cl)c1	nt	nt	nt	i	i
SMILES	HSF1 activator	HSF1 inh	TLR4-MyD88 BLA	NOD2-RIPK2 inh	TLR9-MyD88 block
CC(On1c(-c2ccccc2)nc2ccc(Cl)cc21)C(=O)O (stereo not drawn)	i	i	i	i	i
O=C(COC(=O)/C=C/c1cccc(C(F)(F)F)c1)NCc1cccs1	nt	nt	nt	i	i
Cc1ccc(CN2CCN(Cc3cc4ccccc4o3)CC2CCO)cc1 (stereo not drawn)	i	-75	nt	i	i
Nc1ccn([C@@H]2O[C@H](CNCc3ccc(OCC(=O)Nc4nccs4)cc3)[C@@H](O)[C@H]2O)c(=O)n1	nt	nt	nt	i	i
COc1ccc(NS(=O)(=O)c2ccc3nc(COc4ccc5ccccc5c4)[nH]c3c2)cc1	i	-81	i	i	i
Cc1ccc(NC(=O)Cc2ccc(Cl)cc2)cc1S(=O)(=O)N1CCCCCC1	nt	nt	nt	i	i
COc1cccc(NC(=O)CSc2nc3n[nH]c(C)c3c(=N)n2-c2cccc(OC)c2)c1	i	i	i	i	i
C=CCn1c(C)cc(C(=O)COC(=O)COc2ccccc2C#N)c1C	i	i	i	i	i
Oc1cc(NCc2cccnc2)ccc1-c1nc2ccccc2o1	59.2	i	i	i	i
O=c1oc(-c2ccccc2)nc2sc3c(c12)CCC3	i	i	i	i	i
COc1ccc(C)c2sc(NC(=O)C3=COCCO3)nc12	i	-69.2	i	i	i
On1c(-c2ccccc2)nc2ccc(Cl)cc21	54	i	i	i	i
NC(=O)c1ccc(N2CCNC(=O)C2)c([N+](=O)[O-])c1	i	i	nt	i	i
Cc1ccc(S(=O)(=O)O/N=C2\CCCc3ccccc32)cc1	i	i	i	i	i
O=[N+]([O-])c1nn(-c2ccc3c(c2)OCCO3)n(O)c1=NCc1ccc(F)cc1	54	i	i	i	i
O=C1C=C(c2ccccc2)CC(/C=C/c2ccccc2)C1 (stereo not drawn)	98	i	i	i	i
CC(C)c1ccc(NC(=S)Nc2cccc3ccccc23)cc1	i	-68	nt	i	i
COc1ccc(Nc2ccc3c(c2)=NC2(CCCCC2)[N+]=3[O-])cc1	79	i	i	i	i
N#CC(C#N)=C1C=CC=CN1/C(=C\c1ccccc1)C(=O)c1cccs1	214.4	i	i	i	i
CCOc1cc(N2CCOCC2)c(OCC)cc1NC(=O)COC(=O)c1cc2ccccc2cc1O	i	i	i	i	i
CC1(C(=O)NCC2CC2)Cc2c(-c3ccc4c(c3)OCO4)ccnc2O1 (stereo not drawn)	nt	nt	nt	i	nt
COC(=O)[C@@]1(Cc2ccc(F)cc2)[C@H]2c3cc(C(=O)N4CCCC4)n(C)c3C[C@H]2CN1C(=O)c1ccccc1	nt	nt	nt	i	nt
CCCCn1c(N)c(N(CCC(C)C)C(=O)COC(=O)/C=C/c2ccc(F)cc2)c(=O)[nH]c1=O	nt	nt	nt	i	i
Cc1cc(C)c(S(=O)(=O)N/N=C/c2ccc3c(c2)OCO3)c(C)c1	i	-55	nt	i	i
COc1ccc2[nH]c(=O)c(CN(Cc3nnnn3Cc3ccco3)C3CCCCC3)cc2c1	i	i	i	i	i
SMILES	HSF1 activator	HSF1 inh	TLR4-MyD88 BLA	NOD2-RIPK2 inh	TLR9-MyD88 block
COc1ccc(NC(=O)c2nn(C)c(=O)c3ccccc23)cc1S(=O)(=O)Nc1ccccc1Cl	65	i	i	i	i
Nc1ncnc2nc(N3CCN(C(=O)c4ccccc4)CC3)[nH]c12	i	-73	i	i	i
CCOC(=O)C1=C(c2ccccc2)NC(N)=NC1c1ccc(OCc2ccc(Cl)cc2)c(OC)c1 (stereo not drawn)	71	i	nt	i	i
Fc1ccc(OCc2cc(-c3ccccc3)no2)cc1	51	i	nt	i	i
Cc1c(C(=O)Nc2ccccc2)csc1-c1ccccc1	61	i	i	i	i
COc1ccc(C(O)c2nc(-c3cncnc3)cs2)cc1 (stereo not drawn)	nt	nt	nt	i	nt
CCCN(CCC)S(=O)(=O)c1ccc(NC(=O)c2cc(C(=O)OC)cc([N+](=O)[O-])c2)cc1	i	-61	i	i	i
CC(=O)OCCNc1cc(SCc2ccco2)c2nonc2c1[N+](=O)[O-]	i	i	i	i	i
CCCC(=O)Nc1sc(C(=O)Nc2cccc(N)c2)c(C)c1C(=O)OC	i	-67.1	i	i	i
CCOC(=O)Cc1csc(NC(=O)c2c(O)c3ccccc3n(CC(C)C)c2=O)n1	55.9	i	i	i	i

Compound activity (PubChem)
